Rows were chosen to be rich in hits. Some 2.2% of all compounds tested hit in one or more screens of this group.
Nrf2 block: Nrf2 qHTS screen for inhibitors. Potency, µM (top dose mostly 46 µM), for the others: at the highest dose activity change, negative = inhibition, hits mostly inhibitors. 360,000 compounds, 2.1% hits. A549 ARE-Fluc reporter, luciferase luminescence, 18-24 h; further: on the % scale 0 is the no-effect control and ±100 the full control effect; nearly all actives have a fitted effect of over 60% in size
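Cells were seeded and rested 2 h, then exposed to compounds for 18-24 h. CellTiter-Fluor was read first as a viability measure. BugLite was added 15 min before the final luminescent read of ARE-luciferase activity in A549 cells.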
A549 tox: Nrf2 qHTS screen for inhibitors: counterscreen for cytotoxicity; A549 ARE-Fluc cells, CellTiter-Fluor viability, 18-24 h; 390,000 compounds, 0.16% hits; Potency, µM (series often up to 46 µM), without a hit: top-dose activity change, negative = cytotoxicity, actives largely listed as inhibitors; further: on the % scale 0 is the no-effect control and ±100 the full control effect
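A549 ARE-Fluc cells in 5% FBS OPTI-MEM, 5000 cells/well, rested 2 h then exposed to compounds in concentration-response for 18-24 h at 37 °C. Viability by CellTiter-Fluor fluorescence (Ex 405/Em 525) after 30 min; luciferase luminescence (BugLite, 15 min, RT) read afterwards.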
Pin1 inh: qHTS Assay to Find Inhibitors of Pin1; AID 504891, 2011; Pin1 FP peptide displacement, HiFluor488, 10 min; Potency, µM (series often up to 115 µM), inactives show top-dose activity, negative = inhibition, usual class: inhibitors; 390,000 compounds, 0.009% hits; active means well fitted inhibition curve with a large enough effect in the polarisation, with a control signal flat, not every such curve was filed as active; inconclusive means small, poorly fitted or top-dose-only effect, or effect the other way, or a change in a side signal; inactive means no such curve, though single readings can be large or run the other way; the % refers to the polarisation; further: on the % scale 0 is the no-effect control and ±100 the full control effect
Target sequence (Q13526 whole entry, looked up): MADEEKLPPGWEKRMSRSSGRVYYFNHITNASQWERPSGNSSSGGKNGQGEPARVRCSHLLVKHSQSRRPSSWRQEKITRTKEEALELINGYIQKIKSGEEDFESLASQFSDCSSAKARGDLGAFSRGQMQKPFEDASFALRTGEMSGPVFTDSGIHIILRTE
Nrf2 ARE act: qHTS of Nrf2 Activators; AREc32 ARE-luciferase reporter (MCF7-derived line), luminescence, 24 h; Potency, µM (highest dose often 46.1 µM), inactives show at the highest dose activation, usual class: activators; 410,000 compounds, 0.31% hits; further: % of control where 0% means no effect; nearly all actives have a fitted effect of over 65% in size
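For detection, Steady-Glo was added and plates sat 30 min at RT; before that, AREc32_Fluc cells grown overnight in OPTI-MEM/5% FBS had been treated with 23 nL compound for 24 hr at 37 deg C.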
An asterisk follows results filed as active; u = inconclusive; x = no result shown; ! = not confirmed by another sample; [ ] = remark or other dose. Unless noted, the call rests on the fitted dose curve; in most records, active means well fitted curve in the direction sought with a large enough effect; inconclusive means small, poorly fitted or top-dose-only effect, or another doubt; inactive means no such curve, though single readings can be large; an effect the other way counts as inactive or inconclusive. Potency means the concentration at half of the fitted maximal effect.

SMILES	Nrf2 block	A549 tox	Pin1 inh	Nrf2 ARE act
COc1ccc(NC(=O)C2CCCN(c3ncnc4onc(C)c34)C2)cc1OC (stereo not given)	x	0%	-11%	3%
CCCN1CNc2c(c(=O)[nH]c(=S)n2CCc2ccc(C)cc2)C1	7%	16%	0%	x
CC(C)C(=O)N1CCN(c2ccc(NC(=O)c3ccc4c(c3)OCCO4)cc2)CC1	-21%	-4%	5%	0%
CCCCc1c(C)nc2c(-c3ccc(Cl)cc3)c(C)[nH]n2c1=O	5.8µM*	-6%	-1%	0%
CCOc1ccccc1NC(=O)C(NS(=O)(=O)c1ccc2c(c1)CCC(=O)N2)c1ccccc1 (stereo not given)	17%	0%	4%	11%
Cc1cc(=O)n2c(C(=O)Nc3ccc(Br)cc3)c(C(=O)Nc3ccccc3)sc2n1	18%	-1%	-1%	0%
CCCCNc1nc(C#N)nc(Nc2ccccc2)n1	-12%	-9%	-10%	x
COc1cc(C(=O)Nc2nonc2-c2ccc(C)c(C)c2)cc(OC)c1OC	-12%	6%	0%	-1%
O=C(Nc1ccc(S(=O)(=O)NCCc2ccccc2)cc1)c1ccco1	-17%	6%	4%	5%
CCCCNC(=O)CSc1nc(CCC)nc2ccccc12	-29%	-8%	-5%	8%
CCCNS(=O)(=O)c1ccc(N2CCCC2=O)c([N+](=O)[O-])c1	27%	-4%	17%	0%
CC(C)Nc1nc(C#N)nc(Nc2ccccc2)n1	19%	-1%	2%	x
O=C(Nc1cnc2sccn2c1=O)c1ccccc1Cl	3%	10%	u	11µM*
CC1CCc2c(nc3ncnn3c2NCCc2ccccc2F)C1 (stereo not given)	3.3µM*	u	-2%	0%
CN1C2CCC1/C(=C\c1ccccc1)C(=O)/C2=C\c1ccccc1	26µM*	u	u	u
COc1ccc(C(=O)O/N=C/c2c(C(F)(F)F)nn(C)c2SCc2ccccc2Cl)cc1	u	u	-1%	0%
O=C1CCCN1c1ccc(S(=O)(=O)Oc2ccc(Cl)cc2)cc1[N+](=O)[O-]	7.3µM*	u	-2%	0%
Cc1cc2c(s1)c1cnn(Cc3ccc(F)cc3Cl)c(=O)c1n2C	4%	0%	-3%	x
COc1ccc(NC(=S)NC(NC(=O)c2cccc3ccccc23)C(Cl)(Cl)Cl)c([N+](=O)[O-])c1 (stereo not given)	26µM*	u	-9%	1%
O=C(Nc1ccc(F)c(Cl)c1)C1CCN(S(=O)(=O)c2ccc3c(c2)CCCN3C(=O)C2CCC2)CC1	x	-5%	19%	1%
COc1ccc(C2Nc3ccccc3C(=O)N2CC(C)(C)C)cc1COc1ccc(NC(C)=O)cc1 (stereo not given)	-1%	-9%	u	x
COc1cccc(Nc2nc3cc(Cl)c(Cl)cc3nc2-n2nc(C)cc2C)c1	3%	2%	-3%	-1%
COc1cc(N(C)C)ccc1C=c1c2ccccc2n2c1cc(-c1ccccc1)[n+]2C	15µM*	u	61%	6%
COc1ccccc1Oc1ncnc2sccc12	-13%	-2%	2%	4%
COc1ccc(-c2nc3ccccc3c(=O)n2Cc2ccccc2)cc1OCc1ccc(NC(C)=O)cc1	7%	1%	13%	x
SMILES	Nrf2 block	A549 tox	Pin1 inh	Nrf2 ARE act
O=C(COc1ccccc1[N+](=O)[O-])N/N=C/c1ccccn1	4%	-8%	3%	11µM*
CN1C/C(=C\c2ccc(N3CCOCC3)cc2)C(=O)/C(=C/c2ccc(N3CCOCC3)cc2)C1	12%	-11%	u	11µM*
O=C(CN1CC(=O)Oc2ccccc21)OCC(=O)c1ccc(Br)cc1	-23%	u	2%	13µM*
CC(=O)Nc1ccc(S(=O)(=O)N2CCC(c3nc4ccc(C)cc4[nH]3)CC2)cc1	-27%	2%	-1%	1%
COc1ccc(OC)c(Nc2nc(N)nc(CCl)n2)c1	-43%	-8%	-3%	25%
Cc1c(Cl)cccc1NC(CC(=O)c1ccccc1)C(=O)O (stereo not given)	7%	-3%	-12%	16µM*
Nc1nccc(/C=C/c2c(F)cccc2Cl)n1	u	6%	12%	10µM*
CC[N+](CC)(CC)CCOc1cccc(OCC[N+](CC)(CC)CC)c1OCC[N+](CC)(CC)CC	5%	-8%	-13%	-1%
O=C(OCC#CCSc1nnc(-c2cccc3ccccc23)o1)c1sccc1Cl	2%	-13%	-1%	x
Cc1ccccc1C(=O)N1CCCC(CCC(=O)N2CCN(c3ccccn3)CC2)C1 (stereo not given)	23µM*	-10%	0%	1%
Cc1oc2c(c1C(=O)NCc1cccnc1)C(=O)c1ccccc1C2=O	5.2µM*	2.6µM*	-4%	-5%
O=C1C(=O)N(c2ccccn2)C(c2ccc(F)cc2)/C1=C(/O)c1ccc(Br)cc1 (stereo not given)	8.2µM*	-6%	-7%	-1%
Cc1cnc(Nc2nc3ccccc3o2)nc1C(=O)Nc1cccc(C(F)(F)F)c1	16µM*	u	0%	7%
COc1ccc(OC(C)C(=O)NCc2nc(-c3cccc(C)c3)no2)cc1 (stereo not given)	-21%	0%	24%	3%
Cc1ccccc1OCCCCn1c(CO)nc2ccccc21	23µM*	1%	0%	0%
CCOc1ccccc1CNC(=O)C1CCN(c2nnc(C)c3c(C)n(-c4ccc(C)cc4)nc23)CC1	23µM*!	u	64%	7%
O=C(/C=C/Nc1ccc(F)cc1)c1cccs1	u	-9%	-3%	6.3µM*
O=C(Nc1ccc(F)cc1)C1CCN(c2nc3ccccc3nc2C(F)(F)F)CC1	0%	0%	2%	-1%
CCOC(=O)C1=C(CN2CCN(c3cc(C)ccc3C)CC2)NC(=O)NC1c1ccc(Cl)cc1 (stereo not given)	21µM*	-18%	1%	0%
CC(=O)Nc1ccc(S(=O)(=O)NCCNS(=O)(=O)c2ccc(NC(C)=O)cc2)cc1	1%	4%	-14%	0%
CCOc1ccccc1C1NC(=O)NC(C)=C1C(=O)OC1CCCCC1 (stereo not given)	21µM*	-26%	5%	0%
Cc1ccc(-c2noc(CSc3nnc(Cc4ccccc4)n3-c3cccc(C)c3)n2)cc1	26µM*	u	10%	0%
C=C(C)CNC(=S)N/N=C/c1ccco1	9%	-1%	-2%	11µM*
CC1CC(C)CN(c2nc(NCc3ccco3)nc(N)c2[N+](=O)[O-])C1 (stereo not given)	23µM*	-25%	-1%	22%
COc1ccccc1-c1nnc(NC(=O)CCS(=O)(=O)c2ccc(F)cc2)o1	x	x	x	22µM*
Cc1ccccc1Cn1c(=O)n(CCCCC(=O)NCCc2ccccc2)c(=O)c2ccccc21	8%	5%	u	-1%
CC(=O)OCC(=O)[C@@]1(O)CC[C@H]2[C@@H]3CCC4=CC(=O)C=C[C@]4(C)[C@@]3(F)[C@@H](O)C[C@@]21C	0.029µM*	-5%	0%	-1%
